# PLAP act: PLAP enzyme activators, biochemical, luminescence, HTS; 1.2% of 96,000 active; purified PLAP enzyme, luminescent substrate read-out; stronger effect = higher value; activation fold at 20 µM; AID 696, 2007; in the data active means activation fold above about 2
# Target sequence (P05187 whole entry, looked up): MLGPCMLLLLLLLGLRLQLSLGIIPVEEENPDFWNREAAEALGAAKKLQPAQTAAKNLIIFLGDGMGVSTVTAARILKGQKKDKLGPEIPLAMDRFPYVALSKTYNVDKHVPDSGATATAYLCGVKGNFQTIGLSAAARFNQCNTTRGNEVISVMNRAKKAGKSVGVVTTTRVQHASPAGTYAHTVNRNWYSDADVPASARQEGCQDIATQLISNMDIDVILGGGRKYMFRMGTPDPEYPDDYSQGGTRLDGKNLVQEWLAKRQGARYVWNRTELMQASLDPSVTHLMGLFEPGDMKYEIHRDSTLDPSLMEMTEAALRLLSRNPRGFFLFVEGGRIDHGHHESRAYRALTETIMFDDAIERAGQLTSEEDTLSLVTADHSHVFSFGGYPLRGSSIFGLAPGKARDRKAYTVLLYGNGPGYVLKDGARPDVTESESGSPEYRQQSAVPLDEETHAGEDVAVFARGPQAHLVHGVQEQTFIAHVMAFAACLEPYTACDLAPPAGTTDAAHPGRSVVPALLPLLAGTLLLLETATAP
# CYP2C9 act: human CYP2C9 activators, primary screen, biochemical, luminescence; 1.4% of 96,000 active; activation factor at 5 µM; Cytochrome P450 2C9 (Homo sapiens), P11712; recombinant CYP2C9, luciferin-H conversion; stronger effect = higher value; factor 1 = untreated enzyme, 0 = blocked;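 active means activation factor of 2 or more for CYP2C9 at a 5 µM dose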
# CYP2C9 inhib: blockers of cytochrome P450 2C9 activity – biochemical, luminescence, ADME assay, primary screen; inhibition, % at 5 µM; AID 777, 2007; CYP2C9 Supersomes, luciferin-H conversion; 20% of 96,000 active;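 active means blocking of liver enzyme CYP2C9 beyond about 50% at 5 µM, limit read from the data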
# CYP2C19 activ: human CYP2C19 activators, primary screen, biochemical, luminescence; Cytochrome P450 2C19 (Homo sapiens), P33261; recombinant CYP2C19, luciferin-H EGE luminescence; stronger effect = higher value; 0 = fully inhibited enzyme, 1 = untreated enzyme; activation factor at 5 µM; 96,000 tested, under 10 active; AID 1025, 2008;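 active means activation factor of at least 2 at 5 µM in the primary screen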
# CYP2C19 inhib: blockers of cytochrome P450 2C19 activity – biochemical, luminescence, ADME assay, primary screen. 21% of 96,000 active. P33261. CYP2C19 Supersomes, luciferin-H EGE luminescence, 30 min. inhibition, % at 5 µM;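 active means CYP2C19 inhibition above a set limit at 5 µM in the primary screen, cut at about 50% in these data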
# Hits are given with their value; i = inactive. Rows were chosen to be rich in hits. Some 31% of all compounds tested hit in one or more screens of this group.
SMILES,PLAP act,CYP2C9 act,CYP2C9 inhib,CYP2C19 activ,CYP2C19 inhib
Cc1c(NC(=O)CN2CCN(C(c3ccccc3)c3ccccc3)CC2)c(=O)n(-c2ccccc2)n1C,i,i,i,i,i
COC(=O)Nc1ncc(CN2CCc3ccccc3C2)s1,i,i,i,i,76
CCCN(Cc1cc2cc(C)ccc2[nH]c1=O)C(=O)c1cccc(OC)c1,i,i,58,i,64
COCCCn1c(SCC(=O)Nc2cccc(C(=O)OC)c2)nnc1-c1ccncc1,i,i,79,i,81
COc1ccccc1OCc1ccc(C(=O)NCC2CCCO2)o1 (configuration not stated),i,i,i,i,i
COc1cc(C(C[N+](=O)[O-])c2c(-c3ccccc3)cc3ccccn23)cc(OC)c1OC (configuration not stated),i,i,59,i,i
CC(NC(=O)CCl)c1ccc(Cl)c(Cl)c1 (configuration not stated),i,i,i,i,86
CCn1c(SCC(=O)N2CCc3ccccc32)nc2c(c1=O)SC(C)C2 (configuration not stated),i,i,92.8,i,i
CCCC(C)NC(=O)c1ccc2[nH]c3c(c2c1)CC(C)CC3 (configuration not stated),i,i,51.2,i,i
Cc1nn(-c2ccccc2)c(C)c1/C=N\N1CCN(c2ccc(Cl)cc2)CC1,i,i,i,i,i
Cc1ccc(CSc2nnc(-c3ccncc3)n2C)cc1,i,i,i,i,73
CCOC(=O)c1cc2sccc2n1CC(=O)Nc1ccc(OC)cc1OC,i,i,68,i,99
COc1ccc(N2C(=O)NC3CC2(C)Oc2ccc(Cl)cc23)cc1OC (configuration not stated),i,i,i,i,i
N#CN=C1CCCCCN1CC(N)=O,i,i,i,i,i
CCOC(=O)c1sc2ncn(C(C)C(=O)OCC)c(=O)c2c1C (configuration not stated),i,i,75,i,81
CCOC(=O)COn1c(=O)c(=O)n(OC)c2ccccc21,i,i,i,i,i
CCOc1ccc(N=C(NC#N)SCC(=O)NC2CC2)cc1,i,i,i,i,i
C/C(CC(=O)NCc1ccco1)=N\NC(=O)Cc1cccc2ccccc12,i,i,i,i,i
CCn1c(-c2ccc(C)cc2)n[nH]c1=S,i,i,i,i,i
O=C(CCc1ccc(S(=O)(=O)NCCc2ccccc2)cc1)Nc1ccc2c(c1)OCO2,i,i,84.2,i,90.3
COc1cccc(CNS(=O)(=O)c2cccc(S(=O)(=O)N3CCOCC3)c2)c1,i,i,i,i,57
CCCCSc1nnc(-c2cc3c(C(F)(F)F)nn(C)c3s2)n1C,i,2,i,i,i
CCCCCCCN1N=C(C)C(C(=O)c2ccccc2)C1=O (configuration not stated),i,i,94,i,i
CN(C)c1ccc(C(=S)N2CCOCC2)cc1Br,i,2.4,i,i,i
c1csc(-c2csc3nc(CN4CCOCC4)nc(NCc4ccc5c(c4)OCO5)c23)c1,i,i,84,i,79
SMILES,PLAP act,CYP2C9 act,CYP2C9 inhib,CYP2C19 activ,CYP2C19 inhib
NC(=O)c1ccc(N2CCCCC2)c(N2C(=O)C3CC=CCC3C2=O)c1 (configuration not stated),i,i,i,i,50
Cc1cc(=O)oc(C)c1C(=O)NCc1ccccc1,i,i,i,i,i
CCn1c(C)c(/C=N/Nc2nc3ccccc3s2)c2ccccc21,i,i,i,i,i
COC(=O)c1sccc1NC(=O)c1csc(C)c1,i,i,i,i,i
O=C(O)C1C2C=CC(O2)C1C(=O)NCCCn1ccnc1 (configuration not stated),i,i,i,i,i
CCc1nc(Nc2ccc3c(c2)OCCO3)c2oc3ccccc3c2n1,i,i,i,i,i
COCCNC(=O)c1ccc(CS(=O)(=O)c2ccccc2)o1,i,i,i,i,i
CCCOc1ccc(CC(CC(=O)O)(C(=O)O)C(=O)O)cc1,i,i,i,i,i
COC(=O)c1ccccc1NC(=S)NC(=O)COc1ccccc1,i,i,i,i,i
CCn1c(=O)cc(SCC(=O)NCCCN2CCN(c3ccccc3F)CC2)c2ccccc21,i,i,i,i,i
CCOC(=O)c1c(-c2ccccc2)csc1NC(=O)c1ccc(S(=O)(=O)N2CC(C)OC(C)C2)cc1 (configuration not stated),i,i,77,i,i
COc1ccc(OC)c2[nH]c(=O)c(CCNC(=O)C(C)C)cc12,i,i,i,i,i
COc1ccccc1CNC(=O)c1ccc(S(=O)(=O)N(C)C)cc1,i,i,i,i,73
Cc1occc1C(=O)NNC(=S)Nc1cccc([N+](=O)[O-])c1,2,i,i,i,i
CCOC(=O)c1ccccc1NS(=O)(=O)c1ccc(C)cc1,i,i,i,i,60
CCCCc1cc(=O)oc2cc(OCC(=O)N(CC)CC)c(Cl)cc12,i,i,i,i,i
NS(=O)(=O)c1ccc(NS(=O)(=O)c2cccs2)cc1,i,i,i,i,i
Clc1ccc(C(c2nnnn2C2CCCC2)N2CCN(Cc3ccncc3)CC2)cc1 (configuration not stated),i,i,90.5,i,98.1
Cc1sc2ncnc(NCc3cccs3)c2c1C,i,i,i,i,52
COC(=O)c1cn(C(=O)OC)c2ccccc12,i,i,i,i,i
Cc1nn(C/C(C#N)=N\O)c(C)[n+]1N,i,i,i,i,i
COc1cc2[nH]c3c(=O)n(CCN4CCCCC4)cnc3c2cc1OC,i,i,i,i,i
COc1ccc(-c2cc(-c3ccc(OC)c(OC)c3)n[nH]2)c(O)c1,2.2,i,i,i,i
COc1cccc(C2C(C#N)=C(N)Oc3cc(C)[nH]c(=O)c32)c1OC (configuration not stated),i,i,i,i,i
c1ccc2c(N3CCCCCC3)nc(-c3ccncc3)nc2c1,i,i,80,i,76
SMILES,PLAP act,CYP2C9 act,CYP2C9 inhib,CYP2C19 activ,CYP2C19 inhib
COc1cc(C(=O)Oc2cccc(C)c2)cc(OC)c1OC,i,i,i,i,i
COc1ccccc1Cn1c(=O)c2ccccc2n2c(Sc3ncnc4sccc34)nnc12,i,i,57,i,61
Cc1ccc(CN2CCN(CC3CC4C=CC3C4)CC2)cc1 (configuration not stated),i,i,i,i,i
CCSc1nc2ccccc2n1CCC(=O)O,i,i,i,i,i
Cc1nc(NC(=O)CCCC(=O)Nc2nc(C)c(C)s2)sc1C,i,i,81,i,i
CCN1C(=O)c2ccccc2S(=O)c2ccc(C(=O)NC3CC3)cc21 (configuration not stated),i,i,i,i,i
Cc1cc2n(n1)C(c1ccc3c(c1)OCO3)Nc1ccccc1-2 (configuration not stated),i,i,70,i,88

# Bioassay records (PubChem)
